Test results from PubChem BioAssay (EPA / NIEHS).
Results filed as inconclusive are left out. The source made the active and inactive calls. The calls were made as follows, unless noted: active = hit-call score of the fitted dose curve at least 0.9, where 1 is the maximum; inactive = score below 0.9.

What was measured:
[1] = CCTE_Mundy_HCI_Cortical_NOG_NeuriteLength: CCTE's Neurite Outgrowth Assay in rat cortical cells for Neurite Length, Mundy Lab (AID 2284213)
Procedure, shortened: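 First, rat primary cortical cells were plated and, 2 h later, given test chemical as a 1/10 dilution. Finally, βIII-tubulin immunostaining enabled automated imaging of neurite length.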

[2] = CCTE_Mundy_HCI_Cortical_Synap_Neur_Matur_NeuriteLength: CCTE's Synaptogenesis and Neurite Maturation Assay in rat cortical cells for Neurite Length, Mundy Lab (AID 2284214)
Procedure, shortened: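 Cultures of rat primary cortical cells received chemical at DIV 7 and were fixed at DIV 12, after glial arrest with AraC at DIV 5. Neurite length was measured by automated imaging of MAP2 immunofluorescence.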

[3] = CCTE_Mundy_HCI_Cortical_Synap_Neur_Matur_SynapseCount: CCTE's Synaptogenesis and Neurite Maturation Assay in rat cortical cells for Synapse Count, Mundy Lab (AID 2284218)
Procedure, shortened: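 Cells were plated, allowed 2 hr to attach, treated with AraC at DIV 5, then exposed to chemicals from DIV 7 until DIV 12. After fixation and MAP2/synaptophysin immunolabelling, synapses per neuron were quantified by automated imaging against DMSO.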

[4] = CCTE_Mundy_HCI_hN2_NOG_NeuriteCount: CCTE's Neurite Outgrowth Assay in human hN2 cells for Neurite Count, Mundy Lab (AID 2284219; active = hit-call score of the fitted dose curve at least 0.9, where 1 is the maximum)
Procedure, shortened: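 In this morphology assay, hNP1-derived neurons received test chemical 2 h post-plating and were fixed two days later in warm paraformaldehyde/sucrose containing Hoechst 33342. Neurites, labelled by rabbit anti-βIII-tubulin (1:800) and Alexa Fluor-488 (1:500), were counted automatically.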

[5] = CCTE_Mundy_HCI_hN2_NOG_NeuronCount: CCTE's Neurite Outgrowth Assay in human hN2 cells for Neuron Count, Mundy Lab (AID 2284221; active = hit-call score of the fitted dose curve at least 0.9, where 1 is the maximum)
Procedure, shortened: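 Read-out is the number of betaIII-tubulin-positive neurons imaged by automated high-content analysis, with DMSO as negative control.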

[6] = CCTE_Mundy_HCI_Cortical_Synap_Neur_Matur_NeuriteCount: CCTE's Synaptogenesis and Neurite Maturation Assay in rat cortical cells for Neurite Count, Mundy Lab (AID 2284222);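 also: exposure from day 7 to day 12 in vitro with readout at day 12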
Procedure, shortened: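 Primary rat cortical cells were plated, treated with AraC at DIV 5, then exposed to chemicals from DIV 7 through DIV 12. After fixation and immunostaining for MAP2 and synaptophysin, imaging quantified neurites, with DMSO as the negative control.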

[7] = CCTE_Mundy_HCI_Cortical_Synap_Neur_Matur_CellBodySpotCount: CCTE's Synaptogenesis and Neurite Maturation Assay in rat cortical cells for Cell Body Spot Count, Mundy Lab (AID 2284223)
Procedure, shortened: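 Read-out: cell body-associated synaptophysin puncta per neuron, imaged after MAP2, synaptophysin and Hoechst staining. Rat cortical cells, AraC DIV 5, chemical dosing DIV 7, fixation DIV 12. Activity fitted in positive direction relative to DMSO baseline.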

[8] = CCTE_Mundy_HCI_Cortical_NOG_BPCount: CCTE's Neurite Outgrowth Assay in rat cortical cells for Branch Point Count, Mundy Lab (AID 2284237)
Procedure, shortened: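 Measured 50.33 h after dosing, this morphology endpoint uses rat primary cortical cultures labelled for betaIII-tubulin. Branch points are quantified by high-content imaging, with DMSO as negative control and baseline.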

[9] = CCTE_Mundy_HCI_hNP1_Casp3_7: CCTE's Caspase-Glo 3/7 Assay in human neuroprogenitor cells for Apoptosis, Mundy Lab (AID 2284240)
Procedure, shortened: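 Neuroepithelial-lineage stem cells from WA09 embryonic cells were treated with chemicals after 40–44 h of culture. Twenty-four hours later, caspase-3/7 activation was detected luminescently after a 30 min room-temperature reagent step, with DMSO as baseline.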

[10] = CCTE_Mundy_HCI_hNP1_CellTiter: CCTE's Cell Titer-Glo 2 Assay in human neuroprogenitor cells for Viability, Mundy Lab (AID 2284241; active = hit-call score of the fitted dose curve at least 0.9, where 1 is the maximum)
Procedure, shortened: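 Measures ATP content in human neural progenitors derived from WA09 embryonic cells. Read-out at 26.5 hours after dosing, with DMSO serving as the negative control and baseline.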

[11] = CCTE_Mundy_HCI_Cortical_Synap_Neur_Matur_NeuronCount: CCTE's Synaptogenesis and Neurite Maturation Assay in rat cortical cells for Neuron Count, Mundy Lab (AID 2284242; active = hit-call score of the fitted dose curve at least 0.9, where 1 is the maximum)
Procedure, shortened: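 Cortical cells from rat are plated, treated with AraC at DIV 5, and exposed to test chemicals with a media change at DIV 7. At DIV 12 they are fixed and immunostained (MAP2, synaptophysin), and imaged neuron counts are compared against DMSO controls.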

[12] = IUF_NPC2a_radial_glia_migration_120hr: Leibniz Research Institute for Environmental Medicine (IUF) 120-hour Neural Progenitor Cell Migration Assay for Radial Glia Migration (NPC2a) (AID 2284298)
Procedure, shortened: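 Hoechst-stained nuclei imaged at 120 h; algorithm maps sphere core by densest nuclei, sets migration edge at density threshold, gives radial glia migration distance (um) per well vs DMSO. hNPC spheres (0.3 mm), PDL/laminin, DMEM/F12 3:1 + 1% N2.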

[13] = IUF_NPC2a_radial_glia_migration_72hr: Leibniz Research Institute for Environmental Medicine (IUF) 72-hour Neural Progenitor Cell Migration Assay for Radial Glia Migration (NPC2a) (AID 2284299)
Procedure, shortened: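 Single 0.3 mm neurospheres were plated per well in N2 differentiation medium and exposed from the start of differentiation. After 72 hours, brightfield images were taken and radial glia migration from the sphere core edge was measured manually in four directions, averaged per well.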

[14] = IUF_NPC2b_neuronal_migration_120hr: Leibniz Research Institute for Environmental Medicine (IUF) 120-hour Neural Progenitor Cell Migration Assay for Neuron Migration (NPC2b) (AID 2284300)
Procedure, shortened: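 hNPC spheres, PDL/laminin, DMEM:F12 3:1 + 1% N2, 37C/5% CO2; 7 concentrations + solvent control (DMSO ≤0.1%), 5 d exposure, half-feed day 3. Fix 120 h, TUBB3 ICC, HCI: mean neuron migration distance ÷ glia distance.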

[15] = IUF_NPC3_neuronal_differentiation_120hr: Leibniz Research Institute for Environmental Medicine (IUF) 120-hour Neuronal Differentiation Assay (NPC3) (AID 2284301)
Procedure, shortened: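 Neuronal differentiation of primary human neural progenitors measured by high-content imaging: percent TUBB3+ of Hoechst+ nuclei within migrated area at 120 h, seven-point serial dilution plus solvent control, gain or loss relative to DMSO.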

[16] = IUF_NPC4_neurite_length_120hr: Leibniz Research Institute for Environmental Medicine (IUF) 120-hour Neuronal Morphology Assay for Neurite Length (NPC4) (AID 2284302)
Procedure, shortened: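 Neurons from differentiating human fetal neural progenitor spheres are scored for average neurite length after five days of compound exposure. Fitting uses DMSO as negative control.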

[17] = IUF_NPC4_neurite_area_120hr: Leibniz Research Institute for Environmental Medicine (IUF) 120-hour Neuronal Morphology Assay for Neurite Area (NPC4) (AID 2284305; active = hit-call score of the fitted dose curve at least 0.9, where 1 is the maximum)
Procedure, shortened: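 Endpoint at 120 h: automated imaging of TUBB3/Hoechst-stained differentiating human neural progenitor spheres, neurite area per neuron from skeletonization. DMSO solvent control, not above 0.1%, set the baseline; medium was half-replaced on day 3.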

[18] = IUF_NPC2-5_cytotoxicity_72hr: Cytotoxicity Assessment at 72 hours in the Leibniz Research Institute for Environmental Medicine (IUF) Neural Progenitor Cell Migration and Differentiation Assay for Cytotoxicity (NPC2-5) (AID 2284306; active = hit-call score of the fitted dose curve at least 0.9, where 1 is the maximum;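 also: LDH release into supernatant measured by resorufin fluorescence marking membrane damage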)
Procedure, shortened: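 Primary human neural progenitor spheres migrate and differentiate on laminin. Compound is present from the start of differentiation, with DMSO kept at or below 0.1%. At 72 h, supernatant LDH is quantified fluorometrically, with values fitted in the positive direction.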

[19] = IUF_NPC2-5_cytotoxicity_120hr: Cytotoxicity Assessment at 120 hours in the Leibniz Research Institute for Environmental Medicine (IUF) Neural Progenitor Cell Migration and Differentiation Assay (NPC2-5) (AID 2284307; active = hit-call score of the fitted dose curve at least 0.9, where 1 is the maximum)
Procedure, shortened: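 hNPC spheres on PDL/laminin, N2 medium, 37C; 7 concs + solvent control, DMSO ≤0.1%; 5-day exposure, half medium changed day 3. LDH in supernatant at 120 h, resazurin→resorufin fluorescence, gain-of-signal.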

[20] = IUF_NPC2-5_cell_number_120hr: Cell Number Assessment at 120 hours in the Leibniz Research Institute for Environmental Medicine (IUF) Neural Progenitor Cell Migration and Differentiation Assay (NPC2-5) (AID 2284308);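 also: count of Hoechst-stained nuclei in migration zone around plated human neural progenitor spheres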
Procedure, shortened: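 Hoechst-stained nuclei within the migration area were counted by automated high content imaging after 120 h. Single hNPC spheres differentiated on poly-D-lysine/laminin in DMEM/F12 (3:1) with 1% N2, compound present throughout, DMSO ≤0.1%.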

[21] = IUF_NPC2-5_viability_120hr: Viability Assessment at 120 hours in the Leibniz Research Institute for Environmental Medicine (IUF) Neural Progenitor Cell Migration and Differentiation Assay (NPC2-5) (AID 2284312)
Procedure, shortened: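 Human fetal (GW 16-19) neural progenitor spheres of 0.3 mm were plated on poly-D-lysine/laminin in N2 differentiation medium and exposed from day 0 for 120 h, with half-medium refresh at day 3. Viability was read as alamar blue resazurin-to-resorufin fluorescence against DMSO.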

Measured: outcome

F
inactive: all assays above
